According to PubChem BioAssay (NCI):
This is part of a sample that, as a whole, favours compounds with a hit. Of some 83,000 tested, about 20% had one in any assay.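 Method: cells in 96-well plates; compound added at one concentration; 48 h incubation; percent growth measured; values under 10 scored active.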 Calls of active or inactive are those of the source.

Key:
Assay in all cases: NCI-60 one-dose screen, 48 h (100 = growth as untreated, 0 = no growth, -100 = all killed)
Details in all cases: 10 µM unless noted
DU-145 prostate = tested on: DU-145 prostate
K-562 leukemia = tested on: K-562 leukemia
MALME-3M melanoma = tested on: MALME-3M melanoma
MDA-MB-231 breast = tested on: MDA-MB-231 breast
RXF 393 renal = tested on: RXF 393 renal
SF-268 CNS = tested on: SF-268 CNS
SF-539 CNS = tested on: SF-539 CNS
UACC-257 melanoma = tested on: UACC-257 melanoma
M14 melanoma = tested on: M14 melanoma
HCT-15 colon = tested on: HCT-15 colon
HT29 colon = tested on: HT29 colon
SNB-75 CNS = tested on: SNB-75 CNS
SNB-19 CNS = tested on: SNB-19 CNS
U251 CNS = tested on: U251 CNS
PC-3 prostate = tested on: PC-3 prostate
SK-MEL-5 melanoma = tested on: SK-MEL-5 melanoma
UACC-62 melanoma = tested on: UACC-62 melanoma
LOX IMVI melanoma = tested on: LOX IMVI melanoma
SK-MEL-28 melanoma = tested on: SK-MEL-28 melanoma

Measured: growth

COc1ccc2[nH]c(O)c(/C=c3/ccc4c(c3)N=C(c3ccc(C(F)(F)F)cc3)N=4)c2c1
inactive: DU-145 prostate 86.6% | K-562 leukemia 29.7% | MALME-3M melanoma 99.9% | MDA-MB-231 breast 74.8% | SF-268 CNS 85.6% | SF-539 CNS 78.2% | UACC-257 melanoma 94.9% | M14 melanoma 90.1% | HCT-15 colon 53.9% | HT29 colon 80% | SNB-75 CNS 60.7% | SNB-19 CNS 81.4% | U251 CNS 51.6% | PC-3 prostate 43.1% | SK-MEL-5 melanoma 79.1% | UACC-62 melanoma 86% | LOX IMVI melanoma 58.2% | SK-MEL-28 melanoma 83.9%
active: RXF 393 renal -4.65%

OC(c1cc(-c2ccc(C(F)(F)F)cc2)nc(-c2ccc(C(F)(F)F)cc2)c1)C1CCCCN1 (centres undefined)
active: DU-145 prostate -94.9% | K-562 leukemia -73.6% | MALME-3M melanoma -64.7% | MDA-MB-231 breast -71% | RXF 393 renal -86% | SF-268 CNS -83.9% | SF-539 CNS -77.3% | UACC-257 melanoma -76% | M14 melanoma -80.1% | HCT-15 colon -71% | HT29 colon -81.7% | SNB-75 CNS -82.9% | SNB-19 CNS -66.2% | U251 CNS -85% | PC-3 prostate -86.1% | SK-MEL-5 melanoma -78.2% | UACC-62 melanoma -84.3% | LOX IMVI melanoma -65.8% | SK-MEL-28 melanoma -88.5%

Cc1c(O)c(=O)n(-c2ccccc2)n1C
inactive: DU-145 prostate 116% | K-562 leukemia 106% | MALME-3M melanoma 112% | MDA-MB-231 breast 99.1% | RXF 393 renal 124% | SF-268 CNS 114% | SF-539 CNS 97.6% | UACC-257 melanoma 119% | M14 melanoma 100% | HCT-15 colon 92.7% | HT29 colon 103% | SNB-75 CNS 98.3% | SNB-19 CNS 106% | U251 CNS 105% | PC-3 prostate 92% | SK-MEL-5 melanoma 110% | UACC-62 melanoma 98.7% | LOX IMVI melanoma 105% | SK-MEL-28 melanoma 111%

CCc1ccc(-c2ccc(NC3CCCCCC3)nn2)cc1S(N)(=O)=O
inactive: DU-145 prostate 114% | K-562 leukemia 112% | MALME-3M melanoma 104% | MDA-MB-231 breast 109% | RXF 393 renal 115% | SF-268 CNS 117% | SF-539 CNS 98.9% | UACC-257 melanoma 100% | M14 melanoma 104% | HCT-15 colon 96.4% | HT29 colon 91.3% | SNB-75 CNS 97.2% | SNB-19 CNS 103% | U251 CNS 95.8% | PC-3 prostate 94.4% | SK-MEL-5 melanoma 98.5% | UACC-62 melanoma 97.8% | LOX IMVI melanoma 100% | SK-MEL-28 melanoma 105%

CC(C)N1CCN(c2ccncc2S(=O)(=O)N2CCN(C)CC2)CC1
inactive: DU-145 prostate 110% | K-562 leukemia 98% | MALME-3M melanoma 113% | MDA-MB-231 breast 101% | RXF 393 renal 107% | SF-268 CNS 107% | SF-539 CNS 99.8% | UACC-257 melanoma 102% | M14 melanoma 99.5% | HCT-15 colon 97.6% | HT29 colon 102% | SNB-75 CNS 80.6% | SNB-19 CNS 98.7% | U251 CNS 98.8% | PC-3 prostate 114% | SK-MEL-5 melanoma 100% | UACC-62 melanoma 108% | LOX IMVI melanoma 97.4% | SK-MEL-28 melanoma 114%

CCCCCCCCCCCCCCC(C(=O)OCC)C(=O)OCC
inactive: DU-145 prostate 110% | K-562 leukemia 121% | MALME-3M melanoma 92.8% | MDA-MB-231 breast 101% | RXF 393 renal 113% | SF-268 CNS 110% | SF-539 CNS 105% | UACC-257 melanoma 106% | M14 melanoma 108% | HCT-15 colon 99.5% | HT29 colon 115% | SNB-75 CNS 94.7% | SNB-19 CNS 102% | U251 CNS 104% | PC-3 prostate 108% | SK-MEL-5 melanoma 99.3% | UACC-62 melanoma 101% | LOX IMVI melanoma 119% | SK-MEL-28 melanoma 102%

Cc1ccc(/C=C/C(=N/N=C(N)N)c2ccccc2)cc1
inactive: K-562 leukemia 11.7% | MALME-3M melanoma 40% | MDA-MB-231 breast 35.5% | SF-268 CNS 36.7% | UACC-257 melanoma 54.5% | HCT-15 colon 27.6% | SNB-19 CNS 38.9% | U251 CNS 13.4% | PC-3 prostate 19% | SK-MEL-5 melanoma 11.3% | UACC-62 melanoma 33.9% | LOX IMVI melanoma 30.8% | SK-MEL-28 melanoma 46.2%
active: DU-145 prostate 2.48% | RXF 393 renal -22.9% | SF-539 CNS 3.64% | M14 melanoma -24.4% | HT29 colon 4.56% | SNB-75 CNS -0.425%

O=C(c1ccc(C(F)(F)F)c(Cl)c1)N(Cc1ccc(Cl)cc1)c1ccc(-c2cc(C(F)(F)F)[nH]n2)c(O)c1
active: K-562 leukemia 7.36% | MALME-3M melanoma 1.34% | MDA-MB-231 breast -35.7% | RXF 393 renal -9.88% | SF-268 CNS 7.06% | SF-539 CNS 2.09% | HCT-15 colon 7.04% | HT29 colon 5.34% | U251 CNS 4.18% | SK-MEL-5 melanoma -42.9% | LOX IMVI melanoma 4.7%
inactive: DU-145 prostate 12.8% | UACC-257 melanoma 10.3% | M14 melanoma 10.9% | SNB-75 CNS 10.3% | SNB-19 CNS 26.2% | PC-3 prostate 11.2% | UACC-62 melanoma 14.5% | SK-MEL-28 melanoma 30.8%

CCc1ccc(Nc2cc(C)c3ccc(O)cc3n2)cc1
inactive: DU-145 prostate 94.8% | K-562 leukemia 20.3% | MALME-3M melanoma 17.5% | MDA-MB-231 breast 31.1% | RXF 393 renal 52.6% | SF-268 CNS 68.1% | SF-539 CNS 89.1% | UACC-257 melanoma 39.4% | M14 melanoma 45.4% | HCT-15 colon 70.7% | HT29 colon 19.6% | SNB-75 CNS 57.8% | SNB-19 CNS 96.5% | U251 CNS 60.9% | PC-3 prostate 62.2% | SK-MEL-5 melanoma 60.6% | UACC-62 melanoma 30.8% | LOX IMVI melanoma 48.5% | SK-MEL-28 melanoma 95.6%

C/C(=N\NC(=S)Nc1ccccc1)c1ccccn1
inactive: DU-145 prostate 57.5% | K-562 leukemia 23.6% | MALME-3M melanoma 31.3% | MDA-MB-231 breast 30.8% | RXF 393 renal 12.2% | SF-268 CNS 43.3% | SF-539 CNS 19.6% | UACC-257 melanoma 17.6% | M14 melanoma 24.1% | HCT-15 colon 28.1% | HT29 colon 34.4% | SNB-75 CNS 79.9% | SNB-19 CNS 43.5% | U251 CNS 32.1% | PC-3 prostate 31.6% | SK-MEL-5 melanoma 16.5% | UACC-62 melanoma 16.4% | LOX IMVI melanoma 37.3% | SK-MEL-28 melanoma 59.8%

COc1ccc(-c2cnc3ccnn3c2-c2cc(OC)c(OC)c(OC)c2)cc1
inactive: DU-145 prostate 20% | MALME-3M melanoma 67.5% | MDA-MB-231 breast 50.3% | SF-268 CNS 53.3% | UACC-257 melanoma 58.4% | M14 melanoma 21.5% | HCT-15 colon 27.8% | SNB-19 CNS 56.4% | U251 CNS 37.7% | PC-3 prostate 29.9% | SK-MEL-5 melanoma 13.6% | UACC-62 melanoma 42.3% | LOX IMVI melanoma 42.5% | SK-MEL-28 melanoma 71.1%
active: K-562 leukemia 5.43% | RXF 393 renal 1.8% | SF-539 CNS -13.4% | HT29 colon 8.99% | SNB-75 CNS 5.62%

CCCCCCCCCCCCCCCCS(=O)(=O)Nc1cc(C(=O)NN)cc(C(=O)NN)c1
inactive: DU-145 prostate 81% | K-562 leukemia 33.9% | MALME-3M melanoma 85.4% | MDA-MB-231 breast 58.2% | RXF 393 renal 94.3% | SF-268 CNS 43.4% | SF-539 CNS 63.7% | UACC-257 melanoma 107% | M14 melanoma 88% | HCT-15 colon 50.5% | HT29 colon 88% | SNB-75 CNS 94.3% | SNB-19 CNS 52.2% | U251 CNS 47.9% | PC-3 prostate 38.8% | SK-MEL-5 melanoma 73.7% | UACC-62 melanoma 70.3% | LOX IMVI melanoma 70% | SK-MEL-28 melanoma 91.9%

CCOP(=O)(O)OP(=O)(O)OCC
inactive: DU-145 prostate 105% | K-562 leukemia 89% | MALME-3M melanoma 98.1% | MDA-MB-231 breast 112% | RXF 393 renal 118% | SF-268 CNS 100% | SF-539 CNS 105% | UACC-257 melanoma 105% | M14 melanoma 100% | HCT-15 colon 98.5% | HT29 colon 102% | SNB-75 CNS 81.3% | SNB-19 CNS 106% | U251 CNS 105% | PC-3 prostate 104% | SK-MEL-5 melanoma 113% | UACC-62 melanoma 106% | LOX IMVI melanoma 92.7% | SK-MEL-28 melanoma 108%

CCCCNCC(O)c1cc2c(Cl)cc(Cl)cc2c2cc(C(F)(F)F)ccc12 (centres undefined)
active: DU-145 prostate -98% | K-562 leukemia -69.1% | MALME-3M melanoma -60.8% | MDA-MB-231 breast -74.8% | RXF 393 renal -94.7% | SF-268 CNS -80.5% | SF-539 CNS -81.7% | UACC-257 melanoma -72.4% | M14 melanoma -86.5% | HCT-15 colon -60.4% | HT29 colon -84.4% | SNB-75 CNS -87.6% | SNB-19 CNS -71.5% | U251 CNS -95.5% | PC-3 prostate -89.6% | SK-MEL-5 melanoma -35.4% | UACC-62 melanoma -84.4% | LOX IMVI melanoma -77.8% | SK-MEL-28 melanoma -88.4%

Cc1cc(N=Nc2ccc(-c3ccc(N=Nc4ccc(O)c(C(=O)O)c4)cc3)cc2)c(N)c(N=Nc2ccc(C(=O)O)cc2)c1N
inactive: DU-145 prostate 110% | K-562 leukemia 75.1% | MALME-3M melanoma 95.2% | MDA-MB-231 breast 102% | RXF 393 renal 94.7% | SF-268 CNS 98.7% | SF-539 CNS 93.2% | UACC-257 melanoma 110% | M14 melanoma 86.5% | HCT-15 colon 74.8% | HT29 colon 76.6% | SNB-75 CNS 82.5% | SNB-19 CNS 95.5% | U251 CNS 88.4% | PC-3 prostate 78.1% | SK-MEL-5 melanoma 87% | UACC-62 melanoma 71.2% | LOX IMVI melanoma 93.9% | SK-MEL-28 melanoma 80.6%

COc1ccc(/C=C/C(=O)c2ccc(NC(=O)CSc3nnc(-c4ccc(OC)cc4)n3-c3ccccc3)cc2)cc1
inactive: DU-145 prostate 104% | K-562 leukemia 78.1% | MALME-3M melanoma 96.8% | MDA-MB-231 breast 90.9% | RXF 393 renal 108% | SF-268 CNS 101% | SF-539 CNS 100% | UACC-257 melanoma 91.9% | M14 melanoma 92.7% | HCT-15 colon 96.4% | HT29 colon 103% | SNB-75 CNS 91.7% | SNB-19 CNS 94.1% | U251 CNS 87.1% | PC-3 prostate 106% | SK-MEL-5 melanoma 95.1% | UACC-62 melanoma 89.4% | LOX IMVI melanoma 102% | SK-MEL-28 melanoma 106%
